Screening results as filed in PubChem.
A selection: hits, their analogues and other compounds. The true share with any hit is near 7.3%.
AmpC detergent – qHTS Inhibitors of AmpC Beta-Lactamase (assay with detergent) | AmpC hydrolysis of nitrocefin, absorbance 480 nm, 0.01% Triton | Potency, µM (series often up to 114 µM), for inactives: at the highest dose activity change, negative = inhibition, actives largely listed as inhibitors | P00811 | AID 485294, 2010 | 370,000 tested, 0.041% active;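 further: potency means the concentration at half of the fitted maximal effect; 0% = no-compound wells and -100% = no-enzyme wells; nearly all actives have a fitted effect of over 25% in size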
Target sequence (P00811 whole entry, looked up): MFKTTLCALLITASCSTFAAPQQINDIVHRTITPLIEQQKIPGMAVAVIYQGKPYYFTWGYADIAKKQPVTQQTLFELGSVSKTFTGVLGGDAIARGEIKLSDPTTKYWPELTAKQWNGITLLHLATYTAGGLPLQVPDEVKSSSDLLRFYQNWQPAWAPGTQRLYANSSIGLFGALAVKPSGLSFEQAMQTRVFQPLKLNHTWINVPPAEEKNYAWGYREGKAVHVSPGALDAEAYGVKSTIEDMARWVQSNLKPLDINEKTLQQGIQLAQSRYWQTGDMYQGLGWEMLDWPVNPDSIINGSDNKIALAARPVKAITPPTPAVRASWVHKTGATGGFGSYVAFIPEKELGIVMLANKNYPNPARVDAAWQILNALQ
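20 mM phosphate pH 7.0 + 0.01% (detergent screen) or 0.0001% Triton X-100; 5.3 nM AmpC reagent; cpd preinc 15 min RT; nitrocefin (800 uM stock) to start; A480 q20 s × 4 min; Activity was normalised to no-enzyme and no-compound control wells.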
HCV inhibitor – qHTS Assay for Inhibitors of Hepatitis C Virus (HCV) | Huh7.5.1 HCVcc-Cre infection, luciferase reporter, 44 h | Potency, µM (titrated, usually from 41.8 µM), for inactives: at the highest dose activity change, negative = inhibition, hits mostly inhibitors | 340,000 tested, 3.4% active | AID 651820, 2012; further: potency means the concentration at half of the fitted maximal effect
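HCVcc-Cre virus at an moi near 0.5 was added right after compound to cells cultured 4 h from seeding (1,000 cells/well). Luciferase activity was determined 44 h later, 15 min after substrate addition at RT.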
FMDV inh – High Throughput Screening for Foot and Mouth Disease Virus Antivirals | 410,000 tested, 1.2% active | AID 1159524, 2015 | Potency, µM (doses to about 57.9 µM), inactives show top-dose activity change, negative = inhibition, hits mostly inhibitors | FMDV antiviral cell-based qHTS; calls by dose curve; tested in HEK293T cells; further: read-out not given here; potency means the concentration at half of the fitted maximal effect; nearly all actives have a fitted effect of over 45% in size
AmpC inh no detg – qHTS Inhibitors of AmpC Beta-Lactamase (assay without detergent) | AID 485341, 2010 | Potency, µM (doses to about 57.1 µM), for inactives: at the highest dose activity change, negative = inhibition, most hits filed as inhibitors | P00811 | 330,000 tested, 0.52% active | AmpC nitrocefin hydrolysis, absorbance 480 nm, 0.0001% Triton;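 further: potency means the concentration at half of the fitted maximal effect; plate controls were no compound for no effect and no enzyme for full effect; nearly all actives have a fitted effect of over 20% in size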
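20 mM phosphate pH 7.0 + 0.01% (detergent screen) or 0.0001% Triton X-100; 5.3 nM AmpC reagent; cpd preinc 15 min RT; nitrocefin (800 uM stock) to start; A480 q20 s × 4 min; Activity was normalised to no-enzyme and no-compound control wells.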
HCMV inh – qHTS Assay for inhibitors of the human cytomegalovirus (HCMV) | HFF cells, HCMV-luciferase reporter, 72 h; active compounds read low | activity change, negative = inhibition, % at 57.5 µM | 410,000 tested, 4.5% active; in the data active means activity change below about -60%; inconclusive means no clear call, values can overlap the other calls; inactive means above about -39%
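Compounds were evaluated in HFFs infected with an HCMV luciferase reporter virus (MOI 1 PFU/cell). Luciferase in lysates collected 72 h post infection served as the replication measure.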
The depositor's hits bear a star; ? = inconclusive; · = no result given; ! = a repeat was not active; [ ] = remark or other dose. Unless noted, the call rests on the fitted dose curve; in most records, active means well fitted curve in the direction sought with a large enough effect; inconclusive means small, poorly fitted or top-dose-only effect, or another doubt; inactive means no such curve, though single readings can be large; an effect the other way counts as inactive or inconclusive. Unless noted, on the % scale 0 is the no-effect control and ±100 the full control effect.

SMILES | AmpC detergent | HCV inhibitor | FMDV inh | AmpC inh no detg | HCMV inh
COc1ccc([N+](=O)[O-])cc1NC(=S)Nc1ccccc1 | 4.5% | 3.8% | -23.7% | -21.7% | 43.6
S=C(Nc1cccc2ccccc12)NN1CCCCCC1 | · | -22.4% | -4.5% | · | -62.5*
Cc1ccc(NS(=O)(=O)c2ccc(N3CCN(c4ccc(O)cc4)CC3)c([N+](=O)[O-])c2)c(C)c1 | -3.1% | ? | 28.2µM* | -11.4% | -63.9*
COc1ccc(CN2C(=O)N(c3ccc(F)cc3)C(=O)C2CC(=O)Nc2ccccc2)cc1 (centres undefined) | -9.4% | · | -13.6% | · | 2.8
CN1CCN(CCCNC(=O)Cn2ncc3c4ccccc4n(C)c3c2=O)CC1 | 0.2% | -17.3% | -16.7% | -3.5% | 9.4
Cc1cc(C)n2c(SCC(=O)Nc3ccccc3C#N)nnc2n1 | ? | 11.2% | 4.0% | -18.5% | 11.6
O=C(Oc1cccc(/C=N/Nc2nc(N3CCOCC3)nc(N3CCOCC3)n2)c1)c1ccco1 | ? | 1.12µM* | ? | 4.2% | 125.2
Cc1ccc(C)c(C(=O)N2CCC(C3(c4ccccn4)NC(=O)N(CC4CCCO4)C3=O)CC2)c1 (centres undefined) | · | · | -6.0% | · | ·
CC(=O)O[C@H]1[C@@H](O)[C@H](O)[C@H](Oc2c(O)c(C)c3c4c2[C@@H](C)CC[C@@H]4[C@@H](C)C[C@H]3C=C(C)C)O[C@H]1C | · | ? | 0.0% | 174.6% | -96.9*
Cc1cc(=O)oc2cc(OCC(=O)NC3CCCCC3)c(Cl)cc12 | · | 5.9% | 11.1% | -13.9% | -7.8
OCCCc1nc2ccccc2n1CCc1ccccc1 | -8.2% | 13.9% | -2.7% | 0.0% | -20.4
CCOC(=O)c1[nH]c(C)c(CCC(=O)Nc2c(C)cc(C)cc2C)c1C | -8.1% | · | 1.3% | · | -15.1
COc1ccc(-c2oc3c(c2C#CCCCCO)C(OCCO)CC3)cc1 (centres undefined) | · | · | -22.8% | · | -16.1
COc1ccc(/C=C\C(=O)Nc2ccccc2C(=O)O)cc1OC | · | · | 20µM* | · | ·
Oc1ccc(CCNc2c3ccccc3nc3ccccc23)cc1O | ? | -28.0% | -15.1% | -31.3% | -100.0*
CN=c1scc(-c2cccs2)n1/N=C/c1ccccc1O | ? | 12.6µM* | 3.98µM* | -32.5% | -98.3*
CC(=O)Nc1nc2c(s1)CCc1ccccc1-2 | 0.7% | ? | 23.5% | -26.9% | 0.0
COc1ccc(/C=C/C(=O)Nc2ccc(Cl)c(Cl)c2)cc1OC | 6.3% | · | ? | · | -81.5*
CC(=NNC(=O)c1ccncc1)c1ccccc1O | · | 4.47µM* | 4.8% | · | -98.4*
COc1ccc(OC)c(NC(=O)c2ccc3c(c2)c(C)c(C)n3Cc2ccc(F)cc2)c1 | 2.2% | · | -0.5% | · | 0.0
CCCCOc1ccc(S(=O)(=O)Nc2cc(OC)ccc2OC)cc1 | ? | 10µM* | · | · | ?
Cc1cc(N/N=C/c2ccccc2[N+](=O)[O-])nc(-n2nc(C)cc2C)n1 | -5.5% | 2.51µM* | ? | 82.1% | -98.6*
O=c1c(/C=N\NS(=O)(=O)c2ccccc2)coc2ccc(Cl)cc12 | 0.9% | -7.5% | -13.8% | -39.5% | -23.9
C/C(=N\NC(=O)c1cc(-c2cccc(OC(C)C)c2)nc2ccccc12)c1cccnc1 | ? | -9.6% | -2.1% | -25.4% | 14.3
CCN(CC)S(=O)(=O)c1ccc(NC(=O)c2ccc(Cl)nc2)cc1 | -4.9% | -21.6% | -26.8% | -29.6% | -62.4*
SMILES | AmpC detergent | HCV inhibitor | FMDV inh | AmpC inh no detg | HCMV inh
Cc1ccc(CCNC(=O)C2CCCN(S(=O)(=O)N3CC(C)CC(C)C3)C2)cc1 (centres undefined) | -7.9% | -16.5% | -7.7% | 63.5% | 0.0
Cc1ccc(S(=O)(=O)N2CCCc3cc(NC(=O)c4c(F)cccc4F)ccc32)cc1 | -9.0% | 10µM* | -8.2% | -23.5% | -69.2*!
COc1cc(NC(=O)c2csc(N)n2)cc(C(=O)Nc2cccc(C(F)(F)F)c2)c1 | -8.9% | ? | 25.1µM* | -2.9% | -66.8*!
O=C(Nc1c(C(=O)Nc2ccc(F)cc2)oc2ccccc12)c1cc2ccccc2o1 | -6.4% | · | 35.1% | · | 12.7
COc1ccc(CN2CCC3(CCC(CNC(=O)c4ccnn4C)O3)CC2)c(C)c1C (centres undefined) | · | · | -4.2% | · | ·
O=C(Nc1ccc(S(=O)(=O)N2CCCCC2)cc1)c1ccc(Cl)nc1 | · | ? | 39.8µM* | -23.5% | -75.5*
Cc1cn(C)c(CC(=O)N2CCN(c3cccc(C(F)(F)F)c3)CC2)c1C(=O)O | 7.2% | · | -22.5% | · | -14.7
O=C(COc1ccc([N+](=O)[O-])cc1)Nc1nc(-c2ccccn2)cs1 | 0.0% | 10µM* | -10.9% | -11.9% | -71.4*
O=C(N/N=C/c1cn(Cc2cccc(F)c2)c2ccccc12)c1cc(O)cc(O)c1 | ? | 36.5% | -22.0% | 12.6µM* | 4.5
COc1ccc(CN2CCc3nnc(CNC(=O)c4cc(C)oc4C)n3CC2)c2ccccc12 | · | · | -21.1% | · | ·
CCOC(=O)c1ccc(N2C(=O)c3n[nH]c(-c4cccs4)c3C2c2cccc(F)c2)cc1 (centres undefined) | ? | · | ? | · | 5.0
CNC(=O)C(=O)NCC1OCCN1S(=O)(=O)c1ccc([N+](=O)[O-])cc1 (centres undefined) | ? | 19.2% | -16.4% | -10.1% | -0.7
C/C=C(\C)C(=O)OC1c2c(ccc3ccc(=O)oc23)OC(C)(C)C1OC(C)=O (centres undefined) | 1.5% | -9.3% | -12.2% | 17.6% | -32.2
Cc1c(-c2ccccc2)c(=O)oc2c(CN3CCN(C)CC3)c(O)ccc12 | 4.6% | · | -16.8% | · | -17.2
CCOc1cc(CNCc2ccncc2)cc(Br)c1OCc1ccc(F)cc1 | -5.6% | 10µM* | 15.8µM* | 137.1% | -65.0*
COc1ccc(Cl)cc1NC(=O)CN(c1ccccc1)S(=O)(=O)N(C)C | 0.1% | ? | -16.6% | · | 12.8
COC(=O)c1ccccc1NC(=O)CSc1ncn[nH]1 | -3.8% | 9.9% | -13.2% | -10.6% | -24.8
Cc1ccc(C)c(OCCC(=O)OCC(=O)NNC(=O)c2ccccc2)c1 | ? | 8.6% | -10.2% | -17.4% | -19.8
CCN(CC)C(=O)CSc1nc2ccc(NC(=O)CSc3nnc(COc4ccccc4C)n3C)cc2s1 | ? | 10µM* | 22.4µM* | 44.8% | -19.9
COc1cc(NC(=O)c2ccc(S(=O)(=O)N(C)c3ccccc3OC)cc2)cc(OC)c1 | · | 11.2µM* | 19.8% | -24.7% | -22.9
CC(c1ccccc1)N1CCn2c(nc3cc(NC(=O)c4cccs4)ccc32)C1 (centres undefined) | 3.1% | 10µM* | · | -33.3% | -73.2*
COc1ccccc1CNC(=O)C(=O)NCCC1CCCCN1S(=O)(=O)c1cccs1 (centres undefined) | -10.8% | 11.2µM* | ? | -22.6% | -11.5
COc1cc(NC(=O)c2cccc(Cl)c2)c(OC)cc1NC(=O)CN1CCOCC1 | ? | ? | -3.6% | 120.9% | -72.0*
COc1ccc(C(=O)C2CCCN(Cc3cccn3-c3nccs3)C2)cc1F (centres undefined) | 0.8% | -24.7% | -5.8% | 22.8% | -64.5*
